# Most compounds without a hit are left out; they make up all but 21% or so of the library.
# HCV inh: inhibitors of hepatitis C virus infection; Potency, µM (titrated, usually from 41.8 µM), without a hit: at the highest dose activity change, negative = inhibition, hits mostly inhibitors; Huh7.5.1 HCVcc-Cre infection, luciferase reporter, 44 h; 340,000 compounds, 3.4% hits; note: potency is the fitted concentration of half-maximal effect; % is set by controls: 0 for no effect and ±100 for the full control effect
#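 After 44 h co-culture of compound, cells and HCVcc-Cre (~0.5 moi), substrate is added for 15 min at room temperature and luciferase measured over 15 sec. Cells were seeded at 1,000/well and pre-cultured 4 h.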
# HCMV antiviral: inhibitors of human cytomegalovirus | HFF cells, HCMV-luciferase reporter, 72 h; stronger effect = lower value | activity change, negative = inhibition, % at 57.5 µM | 410,000 compounds, 4.5% hits | AID 1259415; in the data active = activity change below about -60%; inconclusive = no clear call, values can overlap the other calls; inactive = above about -39%; note: % is set by controls: 0 for no effect and ±100 for the full control effect
#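 HFF cells seeded 16 h at 37C, treated with compounds, infected with luciferase-reporter HCMV at MOI 1 PFU/cell; luciferase read at 72 h post infection, normalized to buffer-only and Salinomycin controls.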
# Shiga inhibitor: blocks Shiga toxin action in Vero cells; Vero cells, Shiga toxin protein synthesis inhibition reporter; inhibition, % at 38.7 µM; 290,000 compounds, 9.2% hits; in the data active = inhibition mostly above about 28%, no sharp cut-off; inactive = mostly below about 43%; note: 0% is about no effect
# Pf growth 48h: P. falciparum growth inhibition at 48 hours (one generation); P. falciparum luciferase growth in erythrocytes, 48 h; Potency, µM (series often up to 28.7 µM), inactives show at the top dose activity change, negative = inhibition, actives largely listed as inhibitors; 310,000 compounds, 5.9% hits; AID 504832; note: potency is the fitted concentration of half-maximal effect; % is set by controls: 0 for no effect and ±100 for the full control effect
#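 Compounds are pin-transferred into medium, infected erythrocytes (2% hematocrit, 0.1% parasitemia final) are added, and plates sit one parasite generation at 37 C in 5% CO2. Detection reagent is then added and luminescence measured.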
# CHX counter: counter-screen hit for Shiga toxin inhibitors, cycloheximide; max response, %; 300,000 compounds, 12% hits; cell reporter, cycloheximide protein synthesis inhibition counterscreen; in the data active = max response mostly above about 13%, no sharp cut-off; inactive = mostly below about 14%; note: read at 38.3 µM for the half of the compounds with a filed dose; 0% is about no effect
# Pf growth 96h: P. falciparum growth inhibition at 96 hours | 320,000 compounds, 6.9% hits | Potency, µM (titrated, usually from 28.7 µM), for inactives: at the highest dose activity change, negative = inhibition, actives largely listed as inhibitors | P. falciparum luciferase reporter growth, 96 h | AID 504834; note: potency is the fitted concentration of half-maximal effect; % is set by controls: 0 for no effect and ±100 for the full control effect
#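 Cell-based qHTS: luciferase-tagged P. falciparum in erythrocytes (2% hematocrit, 0.05% parasitemia final) incubated with compounds for 96 hours, 37 C, 5% CO2; luciferase detection reagent then added and luminescence measured.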
# * = called active by the depositor; u = inconclusive; x = not tested or not shown; + = active, no number; [ ] = remark or other dose. Unless noted, calls come from the whole dose curve; as a rule, active = well fitted inhibition curve with a large enough effect; inconclusive = small, poorly fitted or top-dose-only effect, or another doubt; inactive = no such curve, though single readings can be large or run the other way.
SMILES,HCV inh,HCMV antiviral,Shiga inhibitor,Pf growth 48h,CHX counter,Pf growth 96h
Cc1ccccc1C(=O)Nc1ccnn1C1CCN(CC2CC=CCC2)CC1 (stereo not given),x,-2,19,10%,3,15µM*
COC(=O)c1[nH]c2c(c1C)C(=O)CC(c1cccs1)C2 (stereo not given),u,-76*,-14,-23%,-4,x
CCc1ccc(Cn2nnc3c(=O)[nH]c(C4CCCN(C(=O)c5cccc(Cl)c5)C4)nc32)cc1 (stereo not given),x,9,x,x,x,x
O=c1cc(-c2cccc(F)c2)[nH]c2ccccc12,4%[8.37 µM],-77*,-22,u,5,u
O=Cc1ccccc1Cl,x,-23,x,x,x,x
Cc1ccc2[nH]c(=O)c(CN(Cc3ccccc3)Cc3nnnn3C3CCCC3)cc2c1,u,12,92*,u,40*,u
COc1ccccc1C(=O)NC(CCSC)C(=O)NNC(=O)C(C)Oc1ccccc1F (stereo not given),2%,-11,x,-26%,x,u
COc1ccc(CC(=O)Nc2ccc(-c3noc(-c4cccc(OC)c4)n3)cc2)cc1,0%,11,-2,22%,1,-18%
CCCOc1ccc(C2c3c(-c4ccccc4O)n[nH]c3C(=O)N2CCCOCC)cc1OCC (stereo not given),x,-3,x,x,x,x
Cc1ccc(/C(O)=C2\C(=O)C(=O)N(Cc3cccnc3)C2c2ccccc2[N+](=O)[O-])cc1 (stereo not given),18%,92,83*,-11%,37*,49%
CCOC(=O)c1sc(=NC(=O)C2CC2)n(C)c1C,-8%,-18,13,1%,19,u
COc1ccccc1-c1nc2cc3ccccc3cc2nc1-c1ccccc1OC,0%,10,-4,u,0,12µM*
COc1cc(/C=N/Nc2nc(Nc3ccccc3)nc(-n3nc(C)cc3C)n2)cc(OC)c1OC,2.8µM*,-12,45*,3.3µM*,18*,-2%
O=C(NC1CCCCC1)N1CCN(S(=O)(=O)c2ccc(F)cc2)CC1,19%,4,-14,-2%,3,u
CC(C)C[C@H]1COC(c2ccc(Br)cc2)=N1,x,x,+,x,39*,x
C[C@]12c3[nH]c4ccc(Cl)cc4c3CCN1C(=O)[C@@H](CC(=O)NCCN1CCOCC1)C[C@@H]2C(=O)N1CCCCC1,6%,-26,x,x,x,x
COC(=O)c1ccc(COc2cc(C)ccc2C)o1,15%,9,91*,31%,46*,6%
COc1ccc(NC(=O)c2nc(SC)ncc2Cl)cc1,-4%,0,-20,19%,-1,16%
O=C1Nc2ccccc2-c2nnnn2C1N1CCCC1 (stereo not given),x,45,x,x,x,x
Cc1ccc(CN2CC(C(=O)N(C)CC(=O)Nc3cccc(F)c3)CC2=O)cc1 (stereo not given),1%,6,-2,u,-3,5%
COc1ccccc1N1C(=O)NC(=O)/C(=C/c2ccc3c4c(cccc24)CC3)C1=O,10%,17,33,4%,17*,-20%
Cc1ccc(Cl)cc1N1CCN(C(=O)CCNS(=O)(=O)c2ccc3c(c2)CCN3C(=O)C2CC2)CC1,x,-22,x,x,x,x
CCN(Cc1ccccc1)C(=O)Cn1c(=O)n(-c2ccccc2)c(=O)c2c1c1cc(C)ccc1n2C,x,-16,x,x,x,x
Clc1ccc2[nH]c(-c3ccccc3)cc2c1,u,56,70*,145%,46*,211%
CC(=O)c1ccc(N2CCN(C(=O)CN(C)S(=O)(=O)c3cnc[nH]3)CC2)cc1,3%,-25,42,9%,39*,32%
SMILES,HCV inh,HCMV antiviral,Shiga inhibitor,Pf growth 48h,CHX counter,Pf growth 96h
CCC(C)N(C(=O)Cn1nnc(-c2ccc(Cl)cc2)n1)C1CCS(=O)(=O)C1 (stereo not given),-2%,-3,x,3%,x,11%
COc1ccc(Cc2c(-c3ccc(OC)c(OC)c3)nc3ccc(C)cn23)c(C)c1,x,-17,x,x,x,x
O=C(Nc1ccc(C(=O)N2CCCCC2)cc1)C1CCCCC1,-3%,15,1,14%,-5,u
Cc1c(C(=O)N(Cc2ccc(N(C)C)cc2)Cc2ccco2)oc2cc(Br)ccc12,x,26,x,x,x,x
C=CCN=C1S/C(=C/c2cccc([N+](=O)[O-])c2)C(=O)N1CC=C,u,-74*,15,-21%,-2,u
CC1Sc2n(c3ccccc3[n+]2C)N=C1c1ccccc1 (stereo not given),-17%,-97*,-14,0.93µM*,-8,-102%
CCN(CC(=O)NCc1cccs1)C(=O)/C=C/c1cc(Br)ccc1OC(F)F,-12%,u,x,u,x,10µM*
O=C(N/N=C/c1cccnc1)c1cc2c(ccc3ccccc32)o1,u,-35,9,-17%,13,u
Cc1ccc2c(Cl)c(C(=O)NC3CC3)sc2c1,u,54,61*,86%,47*,111%
C/C(=N\NC(=O)c1nnn(-c2nonc2N)c1-c1ccc2c(c1)OCO2)c1ccc(C)cc1,0%,-33,-6,u,4,13µM*
Cc1cccc(-c2nnc(SCC(=O)NC3CCCC3)o2)c1,10%,39,26,58%,-3,-1%
COC(=O)c1ccc(NC(=S)NNC(=O)c2ccccc2)cc1,-7%,-29,42,17%,26*,u
CC1(C(=O)OCC(=O)NC(=O)NCc2ccccc2)CC1(Cl)Cl (stereo not given),4%,0,-2,-10%,11,19%
COc1cccc(NC(=O)N2CCCc3ccccc32)c1,6%,u,73*,33%,47*,-11%
CCOC(=O)N/N=C\c1sccc1C,10%,-28,15,10%,8,-2%
Cc1nc(-c2ccccc2)nc2[nH]ccc(=O)c12,12%,154,45,x,34*,13%
Cc1nn(C)cc1C(C(=O)NC1CCCCC1)N(C(=O)c1cnccn1)c1ccc(Oc2ccccc2)cc1 (stereo not given),-1%,26,-2,5.9µM*,-1,-12%
O=C(c1ccc2ccccc2n1)N1CCN(Cc2c(F)cccc2Cl)CC1,-2%,56,5,5%,-4,1%
O=C(NC1CCSc2ccccc21)c1ccccc1Br (stereo not given),12%,59,23*,29%,24*,u
Cc1ccccc1S(=O)(=O)Nc1nc2ccccc2nc1Cl,6%,20,26,30%,2,-5%
COc1ccc(C(=O)NN=C2CCCC2)cc1OC,-3%,-31,-2,17%,-2,u
C[C@H](CO)N1C[C@H](C)[C@@H](CN(C)C(=O)c2cccnc2)Oc2ncc(Br)cc2C1=O,x,23,x,x,x,x
CCCCNS(=O)(=O)NC(=O)C1=C(N2CCCC2)COC1=O,-1%,-14,x,40%,x,45%

# Screening results from PubChem.
